PLK1 PBD inh = inhibitors of human PLK1 polo-box domain binding; P53350; Plk1 PBD binding of FITC phosphopeptide, fluorescence polarization; Potency, µM, hits mostly inhibitors; 360,000 compounds, 2.8% hits; note: series mostly up to about 57 µM; nearly all actives have a fitted effect of over 65% in size
Target sequence (P53350 whole entry, looked up, the tested form may be a part): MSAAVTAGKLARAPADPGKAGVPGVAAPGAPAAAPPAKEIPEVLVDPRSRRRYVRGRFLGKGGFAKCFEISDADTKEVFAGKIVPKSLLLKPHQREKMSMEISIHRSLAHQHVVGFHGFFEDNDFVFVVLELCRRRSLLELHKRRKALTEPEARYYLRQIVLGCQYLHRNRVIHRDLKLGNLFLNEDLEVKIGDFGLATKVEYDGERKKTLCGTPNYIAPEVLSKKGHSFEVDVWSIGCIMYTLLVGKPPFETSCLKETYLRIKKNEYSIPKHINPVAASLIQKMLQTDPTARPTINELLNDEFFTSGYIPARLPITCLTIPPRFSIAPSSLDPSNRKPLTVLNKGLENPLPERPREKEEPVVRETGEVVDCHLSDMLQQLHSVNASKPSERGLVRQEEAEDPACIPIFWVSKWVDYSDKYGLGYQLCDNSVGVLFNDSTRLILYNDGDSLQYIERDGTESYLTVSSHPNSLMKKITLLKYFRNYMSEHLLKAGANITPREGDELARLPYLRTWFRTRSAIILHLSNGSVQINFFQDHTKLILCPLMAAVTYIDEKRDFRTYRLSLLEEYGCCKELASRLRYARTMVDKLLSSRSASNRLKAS
KAT2A inh = inhibitors of human GCN5L2 histone acetyltransferase | GCN5L2 HAT assay, ThioGlo1 CoA-SH fluorescence | 390,000 compounds, 0.21% hits | AID 504327 | Potency, µM (series often up to 58.9 µM), hits mostly inhibitors | Q92830
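Free CoA generated was detected with ThioGlo1 (50uM) fluorescence at Ex340nm/Em540nm, read immediately and after 20 min at room temperature. Enzyme, 20 nM in HEPES pH 7.5 buffer, saw compounds 15 min before adding 75uM H3(1-25) peptide and 70uM acetyl-CoA.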
12-LOX inh = ALOX12 (human) lipoxygenase inhibition; P18054; purified 12hLO, xylenol orange hydroperoxide absorbance; Potency, µM (doses to about 108 µM), most hits filed as inhibitors; 580,000 compounds, 1.1% hits; AID 1671190
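Purified human 12hLO (150 nM final) in 25 mM Hepes, 0.01% Triton X-100, pH 7.0 was preincubated 15 min at room temperature with compound. Then 40 uM arachidonic acid was added, 30 min. Hydroperoxide was read by Fe-XO absorbance ratio 573/405 nm.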
VDR inh = vitamin D3 receptor (human) inhibition; P11473; Potency, µM, hits mostly inhibitors; VDR-SRC2-3 peptide fluorescence polarization, 2 h; AID 504847; 400,000 compounds, 0.93% hits
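Inhibition of the VDR/SRC2-3 peptide interaction is quantified by fluorescence polarization. Compounds (23 nl, pintool) incubate with the reagents for 2 hours at ambient room temperature.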
A number is an active result; n = inactive; u = inconclusive; x = no result shown. Only some compounds are listed: those with a hit (about 3% of all), similar ones and a draw of the others. Calls come from the whole dose curve; as a rule, active = well fitted curve in the direction sought with a large enough effect; inconclusive = small, poorly fitted or top-dose-only effect, or another doubt; inactive = no such curve, though single readings can be large; an effect the other way counts as inactive or inconclusive.

SMILES | PLK1 PBD inh | KAT2A inh | 12-LOX inh | VDR inh
c1ccc2c(c1)CCCN2Cc1nnnn1CC1CCCO1 (stereo not drawn) | n | n | n | n
COc1ccc(-c2cc(-c3ccc(OC)cc3)nc(-c3ccc4c(c3)NC(=O)CO4)c2)cc1 | n | n | n | n
Cc1ccc(S(=O)(=O)NC(=O)C2(C)CCN2C(=O)c2cccc(F)c2)cc1 (stereo not drawn) | n | x | 35.5µM | x
N/C(COc1cccc2ccccc12)=N\O | x | x | n | x
CCN(CC)c1ccc(NC(=O)c2ccc(=O)[nH]c2)cc1S(=O)(=O)Nc1ccccc1OC | 4.7µM | u | u | 32µM
O=C(/C=C/c1cccs1)OC(C(=O)c1c[nH]c2ccccc12)c1ccccc1 (stereo not drawn) | x | x | n | x
CCOC(=O)CNC(=O)CSc1nnc(SCC(=O)NCC(=O)OCC)s1 | n | n | n | n
COc1ccccc1C(NC(=O)C1CCN(CCc2ccc(Br)cc2)CC1)c1ccccn1 (stereo not drawn) | n | x | 40µM | x
NC(=O)NC(=O)COC(=O)/C=C/c1cccc(Br)c1 | n | n | n | n
O=C(N1CCc2[nH]c3ccccc3c2C1)C(F)(F)F | 38µM | n | u | n
Cc1ccc(NC(=O)c2cc(-c3ccc(C)o3)nc3ccccc23)cc1 | u | n | 4.5µM | n
CCOC(=O)C1=C(N)Oc2ccc(Br)cc2[C@@H]1[C@@H](C#N)C(=O)OCC | x | u | 10µM | u
CN(C)CCN(Cc1ccccc1)c1ccnc(N(C)C)c1C#N | n | n | u | n
CCOc1cc(/C=C2\N=C(C)OC2=O)cc(Br)c1OCCc1ccccc1 | u | n | u | u
COc1ccc(C(C)=O)cc1CC(=O)Nc1cc(C)ccc1C | x | x | n | x
Cc1cc[n+]2c3c(cccc13)CCC2 | 13µM | n | n | 50µM
O=Cc1cc(Cl)c(O)c(Cl)c1 | x | x | n | x
C=CCN1CCN(C(=O)CCC[C@H]2NC[C@@H]3C[C@H]2CN(Cc2ccccc2)C3)CC1 | x | x | 5.62µM | x
Cc1nc2ccccn2c(=O)c1Cc1nnc(SCC(=O)Nc2ccccc2)n1C | x | x | n | x
Nc1[nH]n(-c2ccccc2)c(=O)c1N=Nc1ccccc1 | n | n | n | n
O=C(c1ccc(Cl)cc1Cl)N(CCS(=O)(=O)N1CCCCC1)Cc1cccnc1 | x | x | 0.5µM | x
CCOC(=O)c1cc(-c2ccc(/C=N\n3cnnc3)o2)ccc1Cl | n | n | n | n
Cc1ccc(NC(=S)NNS(=O)(=O)c2ccc3ccccc3c2)cc1Cl | 19µM | n | 40µM | n
Cc1ccc(Cc2ccc(C(=O)O)o2)cc1 | x | x | n | x
COc1ccc(/C=N/NC(=O)COc2ccc3ccccc3c2)c(C(=O)O)c1OC | 27µM | n | n | 79µM
SMILES | PLK1 PBD inh | KAT2A inh | 12-LOX inh | VDR inh
Brc1cccc(/C=N/Nc2ccc3ccccc3c2)c1 | x | x | 5.6µM | x
Cc1ccc(C(=O)n2nc(-c3ccc(C)cc3)nc2N)cc1 | x | x | n | x
COc1ccc(C(=O)/C(=C/c2cccs2)c2nc3ccccc3o2)cc1 | 27µM | n | n | 32µM
Cc1ccc(C2=NOC(=O)/C2=C\c2ccc(C)o2)cc1 | 0.75µM | u | 16µM | u
O=C1Nc2ccccc2C1Cc1ccccc1 (stereo not drawn) | n | n | n | n
Cc1cc(=O)oc2cc(OC(C)C(=O)NCc3cccnc3)ccc12 (stereo not drawn) | x | x | n | x
NCc1cc(Br)ccc1OC(F)F | x | x | n | x
CCOC(=O)c1ccc(N2CN(CCc3ccccc3)CNC2=S)cc1 | n | n | 44.7µM | n
O=C(CSc1nnnn1C1CCCCC1)N1CCOCC1 | 27µM | n | n | n
CN(CC(=O)N1CCCCCC1)S(=O)(=O)c1ccc(Br)s1 | n | x | n | n
CCOC(=O)N/N=C/C=C/c1ccccc1[N+](=O)[O-] | 21µM | n | n | n
O=C(c1ccc(F)cc1)N1c2ccccc2-n2c(nc3ccccc32)C1CCc1ccccc1 (stereo not drawn) | x | x | n | x
O=C(c1csc(-c2ccsc2)n1)N1CCCC1c1ccc2c(c1)OCCCO2 (stereo not drawn) | x | x | n | x
Nc1ncnc2c1ncn2[C@@H]1O[C@H](COP(=O)(O)OP(=O)(O)OP(=O)(O)OP(=O)(O)OC[C@@H]2O[C@H](n3cnc4c(N)ncnc43)[C@@H](O)[C@H]2O)[C@@H](O)[C@H]1O | x | n | u | n
COc1ccccc1Cc1c(-c2ccc(OC)c(OC)c2)nc2c(C)cc(Br)cn12 | n | x | u | x
Cn1c2c(c(=O)[nH]c1=O)C(c1ccc(C(=O)O)cc1)C1=C(N2)c2ccccc2C1=O (stereo not drawn) | x | x | 45µM | x
CC1CN(C(=O)CCC(=O)NCc2cccc(Cl)c2)c2ccccc2S1 (stereo not drawn) | x | n | n | n
CCOc1cc2c3c(c1)C(C)=CC(C)(C)N3C(=O)C2=O | n | n | n | u
O=C(Oc1ccc2c3c(c(=O)oc2c1)CCCC3)c1ccco1 | 23.8µM | u | n | n
Cc1ccc(OCCOC(=O)c2nc3nccc(C)n3n2)cc1 | 27µM | n | n | u
CC1CCC(C(=O)Nc2ccc3ccccc3c2)CC1 (stereo not drawn) | x | x | n | x
Cn1c(=S)c2[nH]c(SCCN3CCCC3)nc2n(C)c1=O | n | n | n | u
Cc1csc(SC(C)C(=O)Nc2ccc(Cl)cn2)n1 (stereo not drawn) | 26.7µM | n | n | n
CC(C)C(=O)N1CCc2cc(-c3csc(N)n3)ccc21 | 24µM | n | n | n
COc1ccc(SCCc2ccncc2)cc1 | n | n | n | n
SMILES | PLK1 PBD inh | KAT2A inh | 12-LOX inh | VDR inh
COC(=O)c1c(NC(=O)COC(=O)c2ccc(Cl)cc2[N+](=O)[O-])sc2c1CCCCC2 | n | 28.2µM | n | n
Oc1cccc(C(=S)N2CCC(Cc3ccccc3)CC2)c1 | 21µM | n | n | u
COc1ccccc1NS(=O)(=O)c1cc(NC(=O)c2ccncc2)ccc1N1CCOCC1 | 13µM | n | n | n
CCc1ccc(-c2nc(SCc3nc4cc(S(=O)(=O)N(C)C)ccc4n3CC)n[nH]2)cc1 | x | x | n | x
CN(C)C(=O)c1ccc(CNc2nc3ccccc3o2)cc1 | x | x | n | x
O=C(CSc1cccc[n+]1[O-])Nc1ccccc1C(F)(F)F | n | n | n | n
Cc1ccccc1-c1nc2cc(NC(=O)/C=C/c3ccco3)ccc2o1 | x | x | 25µM | x
Cc1cc2c(c(=O)n(-c3ccccc3)c(=O)n2CC(=O)Nc2ccccc2F)n1C | x | x | 45µM | x
NC(=O)CSc1nnc2ccc(-c3ccc(F)cc3)nn12 | 15µM | n | n | n
C=CCCC1CN(CCCC)S(=O)(=O)c2c(F)cccc2O1 (stereo not drawn) | 21µM | x | n | 89µM
COc1cc(C(c2c(C(=O)O)[nH]c3ccccc23)c2c(C(=O)O)[nH]c3ccccc23)ccc1OCc1ccccc1 | 8.4µM | u | 28µM | n
COC(=O)Cc1c(C)nc2nc(NCc3cc(F)cc(F)c3)[nH]n2c1=O | x | x | n | x
NC(Cc1ccc(Cl)cc1)C(=O)O (stereo not drawn) | x | n | u | n
